This note sets out measurements from PubChem BioAssay (NCI).

Some test systems named below: NCI-H23 lung; NCI-H226 lung; NCI-H322M lung; HOP-62 NSCLC; NCI-H460 lung; HOP-92 NSCLC; NCI-H522 lung; A549/ATCC NSCLC; 786-0 renal; COLO 205 colon.
Holding throughout (test): NCI-60 one-dose screen, 48 h (100 = growth as untreated, 0 = no growth, -100 = all killed)
Conditions in all cases: 10 µM unless noted

This is part of a sample that, as a whole, favours compounds with a hit. Of some 83,000 tested, about 20% had one in any assay.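 The endpoint reported here, percent growth, reads 100 for growth as untreated, 0 for no net growth and -100 for all cells dead.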 A number with no mark means an inactive call. The source made the active and inactive calls. How the source made its calls: active means growth percent below 10; inactive means the rest.

Consider `CC1(C)CC[C@]2(C(N)=O)CC[C@]3(C)C(=CC[C@@H]4[C@@]5(C)C/C(=C/c6ccncc6)C(=O)C(C)(C)[C@@H]5CC[C@]43C)[C@@H]2C1`, for which the growth with NCI-H23 lung is -34.4% [100 µM] (active); with NCI-H226 lung, -48.3% [100 µM] (active); in the test on NCI-H322M lung it was -100% [100 µM] (active); in the test with HOP-62 NSCLC, -63.3% [100 µM] (active); in the test on NCI-H460 lung it was -48.9% [100 µM] (active); in the test with HOP-92 NSCLC, -64.7% [100 µM] (active). In addition, the growth is -67.4% [100 µM] (active) in the test with NCI-H522 lung, -54.2% [100 µM] (active) with A549/ATCC NSCLC, -41.2% [100 µM] (active) in the test on 786-0 renal and -55.3% [100 µM] (active) in the test with COLO 205 colon.
Regarding `COc1ccc(NC(=O)Nc2ccc(-c3cccnc3)cc2N2CCC(CO)CC2)cc1`, the growth in the test with NCI-H23 lung is 27.1%; with NCI-H226 lung, 86.8%; in the test on NCI-H322M lung it was 59.1%; in the test on HOP-62 NSCLC, 54%; with NCI-H460 lung, 60.1%; in the test on HOP-92 NSCLC, 78.1%. The growth was 25.2% in the test on NCI-H522 lung, 41% in the test with A549/ATCC NSCLC, 30.8% in the test on 786-0 renal and 70% in the test on COLO 205 colon.
In the case of `CC(=O)OC[C@]12CC[C@@H](C(=O)CBr)[C@@H]1[C@H]1CC[C@@H]3[C@@]4(C)CCCNC(C)(C)[C@@H]4CC[C@@]3(C)[C@]1(C)CC2`, the growth was -64.3% [100 µM] (active) with NCI-H23 lung; -20.3% [100 µM] (active) with NCI-H226 lung; -100% [100 µM] (active) in the test on NCI-H322M lung; -86.8% [100 µM] (active) with HOP-62 NSCLC; -66.7% [100 µM] (active) in the test with NCI-H460 lung; -76.7% [100 µM] (active) in the test with HOP-92 NSCLC. For the same compound, the growth is -81.4% [100 µM] (active) in the test on NCI-H522 lung, -69.7% [100 µM] (active) with A549/ATCC NSCLC, -74.3% [100 µM] (active) in the test with 786-0 renal and -59.3% [100 µM] (active) in the test on COLO 205 colon.
`COc1cc2c(O)n(CCCN3CCOCC3)c3c4cnc5cccc(c(=O)c3c2cc1OC)c54`: the growth was 33.3% in the test with NCI-H23 lung; 38.2% in the test on NCI-H226 lung; 47.2% in the test with NCI-H322M lung; 14.5% in the test on HOP-62 NSCLC; 9.15% (active) with NCI-H460 lung; 58.4% in the test on HOP-92 NSCLC. The growth in the test on NCI-H522 lung is 16.9%; with A549/ATCC NSCLC, 30.1%; in the test with 786-0 renal, 19%; in the test with COLO 205 colon, 34.2%.
With `COc1ccc(C2CC(c3ccc4ccccc4c3)=NN2c2nc(O)c(C3=c4cc(OC)ccc4=NC3=O)s2)cc1` (stereo not given), the growth in the test on NCI-H23 lung was -29.8% (active); with NCI-H226 lung, -70.6% (active); in the test on NCI-H322M lung it was -17% (active); with HOP-62 NSCLC it was -60.7% (active); in the test with NCI-H460 lung it was -39.8% (active); with HOP-92 NSCLC, -67.7% (active). The growth with NCI-H522 lung is -74.1% (active); with A549/ATCC NSCLC, -72.4% (active); with 786-0 renal, -73.3% (active); with COLO 205 colon, -73.3% (active).
Regarding `Nn1c(Nc2ccc(S(=O)(=O)Nc3ncccn3)cc2)nnc(/C=C/c2c(O)ccc3ccccc23)c1=O`, the growth is 88.9% with NCI-H23 lung; 78.8% with NCI-H226 lung; 90% in the test with NCI-H322M lung; 81.8% with HOP-62 NSCLC; 88.4% in the test on NCI-H460 lung; 83.3% in the test with HOP-92 NSCLC. For the same compound, the growth was 98.1% in the test with NCI-H522 lung, 89.5% in the test with A549/ATCC NSCLC, 111% in the test with 786-0 renal and 103% with COLO 205 colon.
On to `O=C(NCCCNC(=O)OCc1ccc2cccc(O)c2n1)OCc1ccc2cccc(O)c2n1`, for which the growth in the test with NCI-H23 lung is 70%; in the test on NCI-H226 lung, 71.1%; in the test with NCI-H322M lung it was 59.4%; in the test on HOP-62 NSCLC, 32.1%; in the test on NCI-H460 lung it was 26.1%; with HOP-92 NSCLC, 33.9%. Further, the growth in the test with NCI-H522 lung is 18.4%; in the test with A549/ATCC NSCLC, 47.5%; in the test on 786-0 renal it was 60.1%; in the test with COLO 205 colon, 29.6%.
As to `Nc1nc(Nc2ccccc2)c2ncn(Cc3ccc4c(c3)OCO4)c2n1`, the growth is 62.8% in the test on NCI-H23 lung; 75.1% in the test with NCI-H226 lung; 58.1% in the test with NCI-H322M lung; 40.8% with HOP-62 NSCLC; 15.9% in the test on NCI-H460 lung; 63.9% in the test on HOP-92 NSCLC. In addition, the growth was 43.8% with NCI-H522 lung, 42% in the test with A549/ATCC NSCLC, 54.8% in the test with 786-0 renal and 47% with COLO 205 colon.
`CCN(CC)c1ccc(/C=C/C=C2\NC(=O)NC2=O)cc1`: the growth in the test on NCI-H23 lung was 49.8%; in the test on NCI-H226 lung it was 69%; in the test on NCI-H322M lung, 63.3%; in the test with HOP-62 NSCLC, 45.3%; with NCI-H460 lung, 19.7%; in the test with HOP-92 NSCLC it was 31.1%. For the same compound, the growth in the test with NCI-H522 lung is -36% (active); in the test on A549/ATCC NSCLC it was 37.2%; in the test with 786-0 renal, 9.14% (active); in the test with COLO 205 colon, 33.7%.
With `O=[N+]([O-])c1cc([N+](=O)[O-])c(NN=C(c2ccc(O)cc2)c2ccc(O)cc2)cc1Cl`, the growth is -72.9% (active) in the test with NCI-H23 lung; -28% (active) in the test on NCI-H226 lung; 9.47% (active) in the test on NCI-H322M lung; -91.2% (active) with HOP-62 NSCLC; -6.95% (active) in the test with NCI-H460 lung; -69.6% (active) in the test on HOP-92 NSCLC. For the same compound, the growth in the test on NCI-H522 lung is -55.1% (active); with A549/ATCC NSCLC, -71.2% (active); in the test on 786-0 renal it was -89% (active); in the test with COLO 205 colon, 25.6%.
Turning to `CC1(C)CC[C@]2(C(=O)O)CC[C@]3(C)C(=CC[C@@H]4[C@@]5(C)C/C(=C/c6ccco6)C(=O)C(C)(C)[C@@H]5CC[C@]43C)[C@@H]2C1`, the growth is -25.6% [100 µM] (active) with NCI-H23 lung; -42.4% [100 µM] (active) in the test on NCI-H226 lung; -48.8% [100 µM] (active) in the test on NCI-H322M lung; -85.3% [100 µM] (active) in the test on HOP-62 NSCLC; -55.9% [100 µM] (active) with NCI-H460 lung; -82.1% [100 µM] (active) in the test with HOP-92 NSCLC. Besides, the growth in the test on NCI-H522 lung is -39.3% [100 µM] (active); in the test on A549/ATCC NSCLC it was -4.53% [100 µM] (active); in the test on 786-0 renal it was -19.5% [100 µM] (active); in the test with COLO 205 colon it was -80.7% [100 µM] (active).
Turning to `CCOC(=O)Nc1ccc2c(c1)/C(=N\NC(=S)NC)c1ccccc1-2`, the growth was 93.8% in the test on NCI-H23 lung; 107% in the test with NCI-H226 lung; 92.3% in the test with NCI-H322M lung; 108% with HOP-62 NSCLC; 65.1% in the test on NCI-H460 lung; 85.9% in the test on HOP-92 NSCLC. Besides, the growth in the test on NCI-H522 lung is 68%; in the test with A549/ATCC NSCLC, 55.7%; with 786-0 renal it was 64.4%; in the test on COLO 205 colon it was 106%.
